Test results published in PubChem BioAssay AID651592 (Sanford-Burnham Center for Chemical Genomics, 2012).
Activity calls are given as the source filed them.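 The calls were made as follows: active = NF-kB reporter IC50 at most 10 µM, IL-8 IC50 within fivefold of it with bacterial filtrate but not with TNF-alpha; inactive = the rest.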

Target: Interleukin-8 (Homo sapiens) (UniProt P10145)
Assay: inhibitors of NFkB activation in CF airway cells, SAR follow-up, KKLEB cells, panel, IL8 HTRF, NFkB-GFP (AID 651592);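 also: immortalized cystic fibrosis airway epithelial KKLEB cells with an NF-kB GFP reporter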
Settings: PAF/TNFa-induced NFkB-GFP / IL8 HTRF, mean of runs

Sequence of Interleukin-8 (Homo sapiens) (P10145 whole entry, looked up): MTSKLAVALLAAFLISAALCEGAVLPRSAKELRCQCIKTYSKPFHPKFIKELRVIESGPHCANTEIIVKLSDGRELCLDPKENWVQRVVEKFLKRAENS

| Compound | outcome |
| --- | --- |
| O=C(Nc1ccc(N2CCN(C(=O)c3ccccc3)CC2)cc1)c1ccncc1 | active |
| O=C(Nc1ccc(N2CCN(C(=O)c3ccccc3)CC2)cc1)c1ccccc1 | active |
| O=C(Nc1ccc(N2CCN(C(=O)c3ccccc3F)CC2)cc1)c1ccccc1 | active |
| O=C(Nc1ccc(N2CCN(C(=O)c3ccccc3F)CC2)cc1)c1ccncc1 | active |
| Cc1ccc(NCc2cc3c(C(C)(C)C)nn(-c4ccccc4)c3[nH]c2=O)cc1 | active |
| O=C(Nc1ccc(N2CCN(C(=O)c3ccc(F)cc3)CC2)cc1)c1ccncc1 | active |
| CCOc1ccc(NCc2cc3c(-c4ccc(OC)c(OC)c4)nn(-c4ccccc4)c3[nH]c2=O)cc1 | active |
| O=C(Nc1ccc(N2CCN(C(=O)c3ccccc3Cl)CC2)cc1)c1cccc(Br)c1 | active |
| Cc1ccc(CNCc2cc3c(C(C)(C)C)nn(-c4ccccc4)c3[nH]c2=O)cc1 | active |
| O=C(Nc1ccc(N2CCN(C(=O)c3ccccc3Cl)CC2)cc1)c1cc(Br)cc(Br)c1 | active |
| O=C(Nc1ccc(N2CCN(C(=O)c3ccc(F)cc3)CC2)cc1)c1cccc(Br)c1 | active |
| CCOc1ccc(NCc2cc3c(-c4ccc(F)cc4)nn(-c4ccccc4)c3[nH]c2=O)cc1 | inactive |
| O=C(Nc1ccc(N2CCN(C(=O)c3ccccc3)CC2)cc1)c1cc(Br)cc(Br)c1 | active |
| O=C(Nc1ccc(N2CCN(C(=O)c3ccccc3Cl)CC2)cc1)c1ccccc1 | inactive |
| CCOc1ccc(NCc2cc3c(C(C)(C)C)nn(-c4ccccc4)c3[nH]c2=O)cc1 | active |
| O=C(Nc1ccc(N2CCN(C(=O)c3ccccc3)CC2)cc1)c1cccc(Br)c1 | active |
| O=C(Nc1ccc(N2CCN(C(=O)c3ccc(F)cc3)CC2)cc1)c1ccccc1 | active |

| Compound | outcome |
| --- | --- |
| O=C(Nc1ccc(N2CCN(C(=O)c3ccccc3F)CC2)cc1)c1cccc(Br)c1 | active |
| O=C(Nc1ccc(N2CCN(C(=O)c3ccccc3F)CC2)cc1)c1cc(Br)cc(Br)c1 | active |
| CCOc1ccc(NCc2cc3c(C)nn(-c4ccccc4)c3[nH]c2=O)cc1 | inactive |
| O=C(Nc1ccc(N2CCN(C(=O)c3ccccc3Cl)CC2)cc1)c1ccncc1 | active |
| O=C(Nc1ccc(N2CCN(C(=O)c3ccccc3)CC2)cc1)c1cncc(Br)c1 | inactive |
| O=C(Nc1ccc(N2CCN(C(=O)c3ccccc3Cl)CC2)cc1)c1cccnc1 | active |
| O=C(Nc1ccc(N2CCN(C(=O)c3ccccc3Cl)CC2)cc1)c1ccccn1 | active |
| O=C(Nc1ccc(N2CCN(C(=O)c3ccccc3)CC2)cc1)c1cccnc1 | active |
| O=C(Nc1ccc(N2CCN(C(=O)c3ccc(F)cc3)CC2)cc1)c1cccnc1 | active |
| O=C(Nc1ccc(N2CCN(C(=O)c3ccc(F)cc3)CC2)cc1)c1cncc(Br)c1 | inactive |
| O=C(Nc1ccc(N2CCN(C(=O)c3ccc(F)cc3)CC2)cc1)c1ccccn1 | active |
| O=C(Nc1ccc(N2CCN(C(=O)c3ccccc3F)CC2)cc1)c1ccccn1 | active |
| O=C(Nc1ccc(N2CCN(C(=O)c3ccccc3F)CC2)cc1)c1cccnc1 | active |
| CCOc1ccc(NCc2cc3c(C(C)(C)C)nn(-c4ccc(Cl)cc4)c3[nH]c2=O)cc1 | active |
| O=C(Nc1ccc(N2CCN(C(=O)c3ccccc3)CC2)cc1)c1ccccn1 | active |
| O=C(Nc1ccc(N2CCN(C(=O)c3ccccc3Cl)CC2)cc1)c1cncc(Br)c1 | inactive |
| O=C(Nc1ccc(N2CCN(C(=O)c3ccc(F)cc3)CC2)cc1)c1cc(Br)cc(Br)c1 | active |
